BAZ2B block – inhibitors of human BAZ2B bromodomain | Q9UIF8 | AlphaScreen BAZ2B-H3K14Ac peptide displacement | Potency, µM (titrated, usually from 114 µM), inactives show top-dose activity change, negative = inhibition, actives largely listed as inhibitors | 4.4% of 360,000 active; note: potency is the fitted concentration of half-maximal effect; % is set by controls: 0 for no effect and ±100 for the full control effect; nearly all actives have a fitted effect of over 60% in size
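Compounds, titrated to a top concentration of 110 uM, were incubated 30 min at room temperature with preformed BAZ2B/acetyl-K14 H3 peptide complex (50 nM each). Proximity signal was measured by AlphaScreen after 20 min with beads.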
JMJD2A Tudor inh – inhibitors of human JMJD2A Tudor domain; O75164; AlphaScreen JMJD2A-Tudor / H3K4me3 peptide binding; Potency, µM (top dose mostly 114 µM), for the others: at the highest dose activity change, negative = inhibition, usual class: inhibitors; 4.4% of 390,000 active; AID 504339; note: potency is the fitted concentration of half-maximal effect; % is set by controls: 0 for no effect and ±100 for the full control effect; nearly all actives have a fitted effect of over 50% in size
PLK1 PBD inh – PLK1 (human) polo-box domain binding inhibition | P53350 | Plk1 PBD binding of FITC phosphopeptide, fluorescence polarization | Potency, µM, without a hit: max response, negative = inhibition, usual class: inhibitors | 2.8% of 360,000 active | AID 720504; note: potency is the fitted concentration of half-maximal effect; series mostly up to about 57 µM; % is set by controls: 0 for no effect and ±100 for the full control effect; nearly all actives have a fitted effect of over 65% in size
Target sequence (P53350 whole entry, looked up, the tested form may be a part): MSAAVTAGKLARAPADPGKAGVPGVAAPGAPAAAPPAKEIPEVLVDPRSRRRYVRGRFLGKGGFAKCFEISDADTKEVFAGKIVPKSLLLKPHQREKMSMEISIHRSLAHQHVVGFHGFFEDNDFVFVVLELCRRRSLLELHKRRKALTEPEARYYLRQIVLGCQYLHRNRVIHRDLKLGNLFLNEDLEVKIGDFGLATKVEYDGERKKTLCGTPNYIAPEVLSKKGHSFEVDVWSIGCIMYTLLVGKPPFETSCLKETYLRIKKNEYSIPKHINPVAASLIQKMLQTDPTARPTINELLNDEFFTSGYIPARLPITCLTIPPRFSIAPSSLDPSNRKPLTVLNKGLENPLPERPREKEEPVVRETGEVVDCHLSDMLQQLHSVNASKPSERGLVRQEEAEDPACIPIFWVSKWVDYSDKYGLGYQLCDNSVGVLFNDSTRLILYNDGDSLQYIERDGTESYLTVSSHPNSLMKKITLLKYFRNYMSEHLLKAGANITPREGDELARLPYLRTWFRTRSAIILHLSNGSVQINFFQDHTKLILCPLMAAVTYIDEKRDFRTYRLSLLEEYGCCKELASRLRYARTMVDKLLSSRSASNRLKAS
G9a block – blocks human histone lysine methyltransferase G9a. Q96KQ7. G9a H3K9 monomethylation, AlphaScreen, 2 h. 8.8% of 350,000 active. AID 504332. Potency, µM (titrated, usually from 102 µM), for inactives: at the highest dose activity, negative = inhibition, usual class: inhibitors; note: potency is the fitted concentration of half-maximal effect; % is set by controls: 0 for no effect and ±100 for the full control effect; nearly all actives have a fitted effect of over 75% in size
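G9a (20 nM) preincubated 15 min RT with compounds, then 500 nM biotinylated H3K9 peptide and 20 uM SAM added; 2 h RT reaction. Monomethyl-H3K9 product detected by AlphaScreen with anti-H3K9me1 antibody, streptavidin donor and anti-rabbit IgG acceptor beads.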
PI5P4K alpha inh – PI5P4K alpha (human) kinase inhibition | PI5P4Kalpha enzyme, ADP-Glo luminescence, 60 min; stronger effect = lower value | max response, % | 1.2% of 330,000 active | AID 652105; active = max response of -50% or lower; inconclusive = between -30% and -50%; inactive = -30% or higher; note: value at the top dose of about 77 µM; % is set by controls: 0 for no effect and ±100 for the full control effect
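Human PI5P4Kalpha with substrate in 0.038 M HEPES pH 7.4, 0.28 mM EGTA, 0.1% CHAPS, 5% DMSO; reaction started with 5 microM ATP (final), 60 min at room temperature. ADP formed read by ADP-Glo luminescence.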
HP1b chromo inh – blocks HP1-beta chromodomain binding to methylated histone tails | Potency, µM (doses to about 114 µM), without a hit: at the highest dose activity change, negative = inhibition, actives largely listed as inhibitors | AlphaScreen HP1-beta / biotin-H3K9me3 peptide binding | P83916 | AID 540317 | 0.56% of 390,000 active; note: potency is the fitted concentration of half-maximal effect; nearly all actives have a fitted effect of over 70% in size
Target sequence (P83916 whole entry, looked up): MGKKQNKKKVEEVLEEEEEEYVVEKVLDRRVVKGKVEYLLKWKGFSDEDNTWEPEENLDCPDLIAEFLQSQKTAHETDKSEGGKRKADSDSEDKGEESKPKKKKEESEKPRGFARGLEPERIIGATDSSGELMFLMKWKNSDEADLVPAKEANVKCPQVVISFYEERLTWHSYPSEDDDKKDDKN
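AlphaScreen: HP1-beta (50 nM) preformed 30 min with biotin-H3(1-18)K9me3 peptide (50 nM) in PBS pH 7.4, 0.01% Tween-20. Compound added for 30 min at RT, then streptavidin donor/nickel chelate acceptor beads (10 ug/mL) for 30 min.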
* marks the source's active call; other numbers are inactive results; [ ] = another dose, or the depositor's remark. Sampled rows, rich in hits. Any-hit rate of the full collection: about 12%. Unless noted, calls come from the whole dose curve; as a rule, active = well fitted curve in the direction sought with a large enough effect; inconclusive = small, poorly fitted or top-dose-only effect, or another doubt; inactive = no such curve, though single readings can be large; an effect the other way counts as inactive or inconclusive.

What do the screens show for `Cc1cccc(NC(=O)N2CCc3c(sc4c3CCCC4)C2c2ccc(F)cc2)c1` (stereo not drawn)?
BAZ2B block: -22%; JMJD2A Tudor inh: -23%; G9a block: -8%[59 µM]; HP1b chromo inh: 4%

What do the screens show for `O=[N+]([O-])c1ccc(Cc2cncc(O)c2)cc1`?
BAZ2B block: -14%; JMJD2A Tudor inh: -10%; PLK1 PBD inh: -16%; G9a block: -33%[2.33 µM]; PI5P4K alpha inh: -4; HP1b chromo inh: 64%

Results for COc1ccc(OC)c(C2C(C(=O)c3ccco3)=C(O)C(=O)N2CC2CCCO2)c1 (stereo not drawn) ?
BAZ2B block: inconclusive; JMJD2A Tudor inh: -7%; PLK1 PBD inh: -6%; G9a block: 50µM*; PI5P4K alpha inh: 7; HP1b chromo inh: -9%

How did CCC(=O)N1c2ccc(S(=O)(=O)N3CCC(C)CC3)cc2CC1C (stereo not drawn) do in these assays?
JMJD2A Tudor inh: -13%; G9a block: 9%[59 µM]; HP1b chromo inh: 31%

How did CCn1c(-c2ccc(S(=O)(=O)N3CCOCC3)cc2)csc1=Nc1ccc(C)c(Cl)c1 do in these assays?
BAZ2B block: -6%; JMJD2A Tudor inh: -16%; G9a block: 3%[12.7 µM]; HP1b chromo inh: -1%

How did Cc1cc(NN)nc(NS(=O)(=O)c2ccc(Cl)cc2)n1 do in these assays?
BAZ2B block: -17%; JMJD2A Tudor inh: -3%; PLK1 PBD inh: 2%; G9a block: inconclusive; PI5P4K alpha inh: 3; HP1b chromo inh: 11%

Results for Cc1cc(=O)n2[nH]c(C(=O)O)nc2n1 ?
BAZ2B block: inconclusive; JMJD2A Tudor inh: 8.9µM*; PLK1 PBD inh: -10%; G9a block: inconclusive; PI5P4K alpha inh: -9; HP1b chromo inh: -27%

What do the screens show for `O=C(O)c1ccccc1NC(=S)NC(=O)c1sc2ccccc2c1Cl`?
BAZ2B block: -2%; JMJD2A Tudor inh: inconclusive; PLK1 PBD inh: 12µM*; G9a block: 10µM*; PI5P4K alpha inh: inconclusive; HP1b chromo inh: -7%

How did O=C(Nc1ccc(C(=O)N2CCCCC2)cc1)Nc1cccc(Cl)c1 do in these assays?
BAZ2B block: -16%; JMJD2A Tudor inh: -11%; PLK1 PBD inh: -1%; G9a block: -11%; PI5P4K alpha inh: 6; HP1b chromo inh: 11%

How did COc1ccccc1CNCc1ccc(OC)c2ccccc12 do in these assays?
JMJD2A Tudor inh: 18µM*; PLK1 PBD inh: inconclusive; PI5P4K alpha inh: -5; HP1b chromo inh: -16%

How did C=CCn1c(CSc2ccc(C)cc2)n[nH]c1=S do in these assays?
BAZ2B block: -25%; JMJD2A Tudor inh: 12%; PLK1 PBD inh: 2%; G9a block: 8.9µM*; PI5P4K alpha inh: -5; HP1b chromo inh: 63%

Results for COc1ccc(-n2c(Cc3cccn3C)nnc2SCC(=O)Nc2nc(C)cs2)cc1 ?
BAZ2B block: -22%; JMJD2A Tudor inh: -20%; PLK1 PBD inh: -9%; G9a block: -17%; PI5P4K alpha inh: 3; HP1b chromo inh: 64%

What do the screens show for `CCOc1ccccc1NC(=O)CN1CCCCCC1`?
BAZ2B block: 50µM*; JMJD2A Tudor inh: 3.2µM*; PLK1 PBD inh: -4%; PI5P4K alpha inh: -7; HP1b chromo inh: -13%

How did NC(=O)c1ccc(CSc2nc3ccccc3s2)cc1 do in these assays?
BAZ2B block: -13%; JMJD2A Tudor inh: -17%; PLK1 PBD inh: -17%; G9a block: 5%; PI5P4K alpha inh: 6; HP1b chromo inh: 24%

How did C=CCOc1ccc2c(c1)c(=O)cc(C(=O)O)n2CC do in these assays?
BAZ2B block: -6%; JMJD2A Tudor inh: -13%; PLK1 PBD inh: -4%; G9a block: 45µM*; PI5P4K alpha inh: -2; HP1b chromo inh: 40%

What do the screens show for `CCc1nn2c(=O)cc(COc3ccc(/C=C4\C(=N)N5N=C(C)SC5=NC4=O)cc3)nc2s1`?
BAZ2B block: 50µM*; JMJD2A Tudor inh: 56µM*; PLK1 PBD inh: inconclusive; G9a block: -13%[59 µM]; PI5P4K alpha inh: -72*; HP1b chromo inh: 15%

How did CC1CCc2c(sc(NC(=O)C3CCCO3)c2C#N)C1 (stereo not drawn) do in these assays?
BAZ2B block: -4%; JMJD2A Tudor inh: -6%; PLK1 PBD inh: -17%; G9a block: -1%; PI5P4K alpha inh: 2; HP1b chromo inh: 28%

Results for O=c1cc(-c2ccc(O)c(O)c2)oc2cc(O[C@@H]3O[C@H](CO)[C@@H](O)[C@H](O)[C@H]3O)cc(O)c12 ?
JMJD2A Tudor inh: 13µM*; PLK1 PBD inh: -5%; PI5P4K alpha inh: inconclusive; HP1b chromo inh: 5%

How did Cc1ccc2c(c1)c1c3n2CCN(C(=O)CN2CCN(C)CC2)C3CCC1 (stereo not drawn) do in these assays?
BAZ2B block: inconclusive; JMJD2A Tudor inh: inconclusive; PLK1 PBD inh: -3%; G9a block: 45µM*; PI5P4K alpha inh: 4; HP1b chromo inh: -13%

Results for Cc1nn(C(=O)COc2ccccc2Br)c(C)c1Sc1ccccc1 ?
BAZ2B block: 76%; JMJD2A Tudor inh: 48%; G9a block: 10%[59 µM]; HP1b chromo inh: 74%

What do the screens show for `O=c1cnc2cnc(Oc3cccc(Cl)c3)nc2n1Cc1ccc(F)cc1`?
G9a block: -4%[12.7 µM]

How did COc1ccc(NC2CCCN(C(=O)c3ccc4[nH]c(C)c(C)c4c3)C2)cc1 (stereo not drawn) do in these assays?
BAZ2B block: 45µM*; JMJD2A Tudor inh: inconclusive; PLK1 PBD inh: -3%; G9a block: 40µM*; PI5P4K alpha inh: 0; HP1b chromo inh: -14%

What do the screens show for `COc1ccc(C(=S)NCS(=O)(=O)c2ccc(C)cc2)cc1`?
BAZ2B block: inconclusive; JMJD2A Tudor inh: -27%; PLK1 PBD inh: 19µM*; G9a block: 8.9µM*; PI5P4K alpha inh: 2; HP1b chromo inh: -29%

What do the screens show for `Cn1cccc1C(=O)NC(=O)COC(=O)CCNS(=O)(=O)c1ccc(Cl)cc1`?
JMJD2A Tudor inh: -17%; PLK1 PBD inh: -12%; PI5P4K alpha inh: 6; HP1b chromo inh: 3%

Results for COc1ccc(-c2sc3ccccc3c2C#CC2(O)CCCCC2)cc1 ?
BAZ2B block: 46%; JMJD2A Tudor inh: -3%; PLK1 PBD inh: -9%; PI5P4K alpha inh: 29; HP1b chromo inh: 51%

Results for COCc1ccc(CN2CCC(n3nccc3NC(=O)CCCc3ccccc3)CC2)o1 ?
BAZ2B block: -17%; JMJD2A Tudor inh: -14%; PLK1 PBD inh: -4%; G9a block: 7%[59 µM]; PI5P4K alpha inh: -9; HP1b chromo inh: 31%

Results for CCOc1ccc(-c2nc3c(c(SCC(=O)N4CCCCC4)n2)Cc2cc(C)ccc2O3)cc1 ?
BAZ2B block: -22%; JMJD2A Tudor inh: -14%; G9a block: 6%[59 µM]; HP1b chromo inh: 11%

What do the screens show for `CN(C)CCNC(=O)c1cccc(-c2cc(NC=O)c3ncc(-c4cccc(C(F)(F)F)c4)n3c2)c1`?
PLK1 PBD inh: -11%; PI5P4K alpha inh: inconclusive
